# Compounds with a hit are over-represented: about 1.6% of the library has one in this group of screens.
# KCNQ2 enhance: potentiators of rat KCNQ2 potassium channel | O88943 | B-score at 10 µM | CHO-K1 KCNQ2, FluxOR thallium flux fluorescence; hits give high values | 310,000 tested, 0.54% active | AID 2239;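 active means fluorescence ratio B-score at least 3 SD of library B-scores, with initial fluorescence B-score within 3 of them, cut at about 5.3 in these data; same plate scores as AID 2156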;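 further: B-score of peak minus minimum over baseline fluorescence ratio after K+ and Tl+ stimulus; positive B-score means potentiation of KCNQ2 with more thallium influx and brighter signal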
# KCNQ2 block: KCNQ2 (rat) channel inhibition; O88943; B-score at 10 µM; AID 2156; 310,000 tested, 1.1% active; CHO-K1 KCNQ2, FluxOR thallium flux, 20 min; hits give low values;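 active means fluorescence ratio B-score at most minus 3 library SDs, with starting brightness B-score within 2 library SDs, cut at about -5.5 in these data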
# KCNQ2 block conf: confirmation of rat KCNQ2 potassium channel inhibitors; shares compounds with KCNQ2 block; KCNQ2-expressing cells, thallium flux, inhibition; hits give low values; activity change, negative = inhibition, % at 10 µM; 1,000 tested, 57% active;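 further: 0% = vehicle wells and values are ratio percent relative to vehicle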
# KCNQ1 spec: selectivity of KCNQ2 inhibitors against human KCNQ1; 1,000 tested, 15% active; activity change, negative = inhibition, % at 10 µM; AID 493026; shares compounds with KCNQ2 block; KCNQ1-expressing cells, FluxOR thallium flux fluorescence; hits give low values;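 active means activity change at least 3 SD of negative controls below their mean in both duplicate wells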;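 further: CHO cells stably transfected with KCNQ1 and depolarized by potassium stimulus; peak minus minimum fluorescence over baseline after thallium addition; 0% = vehicle negative control and -100% = blank without thallium stimulus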
# Target sequence (P51787 whole entry, looked up): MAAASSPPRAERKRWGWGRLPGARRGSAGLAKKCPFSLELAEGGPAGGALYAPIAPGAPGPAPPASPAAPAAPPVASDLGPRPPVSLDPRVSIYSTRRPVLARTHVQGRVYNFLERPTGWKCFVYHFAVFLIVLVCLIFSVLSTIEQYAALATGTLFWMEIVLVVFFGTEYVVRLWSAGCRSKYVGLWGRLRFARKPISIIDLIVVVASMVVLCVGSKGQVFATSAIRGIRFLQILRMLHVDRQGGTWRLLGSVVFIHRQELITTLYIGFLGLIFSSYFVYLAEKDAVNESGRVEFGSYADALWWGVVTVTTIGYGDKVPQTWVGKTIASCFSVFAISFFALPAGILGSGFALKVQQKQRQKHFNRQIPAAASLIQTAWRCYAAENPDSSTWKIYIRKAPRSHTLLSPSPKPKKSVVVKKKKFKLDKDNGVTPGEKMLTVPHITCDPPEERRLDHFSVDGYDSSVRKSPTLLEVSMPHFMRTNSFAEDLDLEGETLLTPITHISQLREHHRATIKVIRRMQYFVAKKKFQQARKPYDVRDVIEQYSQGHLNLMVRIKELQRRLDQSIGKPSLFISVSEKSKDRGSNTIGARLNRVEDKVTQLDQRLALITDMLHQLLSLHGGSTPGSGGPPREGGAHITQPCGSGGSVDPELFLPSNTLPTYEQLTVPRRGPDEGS
# CHO Tl ctr: counter-screen for KCNQ2 inhibitors: effect in parental CHO cells. shares compounds with KCNQ2 block. thallium flux counter-screen; hits give low values. activity change, % at 10 µM. 1,000 tested, 14% active. AID 493029;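 further: 0% = vehicle negative controls with stimulus buffer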
# KCNQ2 patch conf: rat KCNQ2 inhibition confirmed by electrophysiology; KCNQ2-expressing cells, automated patch clamp current; 550 tested, 49% active; calls only at 10 µM; AID 588531; shares compounds with KCNQ2 block
# * = called active by the depositor; i = inactive; . = no result shown; + = active, no number. Unless noted, how the calls were made is not given here.
SMILES,KCNQ2 enhance,KCNQ2 block,KCNQ2 block conf,KCNQ1 spec,CHO Tl ctr,others
CCOc1ccc2c(c1)-c1c(ssc1=S)C(C)(C)N2C,-7,-7*,i,i,i,
COc1ccc(OC)c(Nc2nc3nonc3nc2N2CCCC(C)C2)c1 (configuration not stated),0.22,i,.,.,.,
O=C(CSc1nnc(Cc2cccs2)n1Cc1ccco1)Nc1ccc(Cl)cc1Cl,-6.9,-6.9*,i,i,i,
CC(C)c1ccc(C(C)NCCS(=O)(=O)c2ccc(Br)cc2)cc1 (configuration not stated),.,i,.,.,.,
O=C(N/N=C/c1cc2ccccc2[nH]1)c1ccccc1Cl,0.04,i,.,.,.,
COc1ccc(-c2n[nH]c(C)c2-c2cnn(-c3ccccc3)c2)c(O)c1,-8,-8*,i,i,i,
NC(=NC(=O)c1ccccc1)N1CCN(C(c2ccccc2)c2ccccc2)CC1,.,i,.,.,.,
CCOC(=O)C(C)Sc1nc(C2CC2)cc(C(F)(F)F)c1C#N (configuration not stated),-6.9,-6.9*,i,i,i,
CC(O)(C#CCN1CCOCC1)c1ccccc1 (configuration not stated),0.49,i,.,.,.,
O=C(/C=C/c1ccc([N+](=O)[O-])cc1)NCc1ccco1,0.51,i,.,.,.,
O=C(COC(=O)C1(c2ccc(Cl)cc2)CCCC1)Nc1ncc(C(F)(F)F)cc1Cl,.,i,.,.,.,
c1csc(C(c2nnnn2C2CCCCC2)N2CCCC3(CCCCC3)C2)c1 (configuration not stated),.,i,.,.,.,
COC(=O)C1=CN(c2ccc(F)cc2)C=C(C(=O)OC)C1c1ccc([N+](=O)[O-])cc1,.,i,.,.,.,
CN(CC(=O)Nc1ccc(F)c(F)c1F)C(=O)c1ccc2c(c1)S(=O)(=O)N=C1CCCCCN12,2.5,i,.,.,.,
CCOC(=O)c1c(NC(=S)Nc2ccc(F)cc2)sc2c1CCC2,-7,-7*,i,i,i,
NC(=O)CC[C@H](NC(=O)c1ccc(F)cc1)C(=O)OCC(=O)NCc1ccc(F)cc1,0.5,i,.,.,.,
COc1cc(CNCCc2ccccc2F)ccc1OCc1ccc(Cl)nc1,0.04,i,.,.,.,
Cc1cc(C(=O)CCC(=O)N(C)CC(=O)Nc2ccccc2Br)c(C)s1,0.92,i,.,.,.,
Cc1ccc(C)c(NC(=S)N(Cc2ccco2)C(C)c2cccs2)c1 (configuration not stated),.,i,.,.,.,
COc1ccc(C(=O)Nc2nc(CC(=O)NCCc3ccccc3)cs2)cc1,.,i,.,.,.,
CCc1ccc(NS(=O)(=O)c2ccc3c(c2)CCN3C(=O)CCC(=O)O)cc1,.,i,.,.,.,
c1ccc(-c2oc3ncnc(NCCCn4ccnc4)c3c2-c2ccccc2)cc1,.,i,.,.,.,
CCOc1ccc(NC(=O)N(CCN(C)C)C(C)c2ccncc2)cc1 (configuration not stated),0.58,i,.,.,.,
Cc1ccc(-c2cc(C(=O)N3CCC(C)CC3)c3ccccc3n2)cc1,-8.3,-8.3*,-29%*,i,i,KCNQ2 patch conf=i
CC(=O)Nc1ccc(S(=O)(=O)N(C)CC(=O)OCC(=O)N2CCCC2=O)cc1,.,i,.,.,.,
SMILES,KCNQ2 enhance,KCNQ2 block,KCNQ2 block conf,KCNQ1 spec,CHO Tl ctr,others
COC(=O)N(NC(=O)C(O)(c1ccccc1)c1ccccc1)c1ccccc1,-7,-7*,i,i,i,
O=C(/C=C/c1ccc(Cl)cc1)N(Cc1ccccc1)c1ccccn1,-8.3,-8.3*,-31%*,i,i,KCNQ2 patch conf=+
CN(C)c1nc(NCc2ccccc2)nc(N/N=C/c2ccc(Cl)cc2Cl)n1,-8.8,-8.8*,i,i,i,
Clc1cccc(Cl)c1Cn1cnc2c(NCc3ccco3)ncnc21,0.45,i,.,.,.,
CCOC(=O)N1CCc2c(sc3c2c(=O)n(Cc2ccccc2)c(=O)n3Cc2cccc(C)c2)C1,-8.6,-8.6*,-44%*,-30%*,-28%*,KCNQ2 patch conf=i
O=C(NCCC(=O)N(CCc1ccccc1)Cc1ccccc1)c1ccc(Br)cc1,-9.2,-9.2*,-18%*,i,i,KCNQ2 patch conf=i
Cc1ccc(-c2cc(C(=O)N3CCCc4ccccc43)c3ccccc3n2)cc1,-6.9,-6.9*,i,i,i,
Cc1ccc(NCc2n[nH]c(=S)n2Cc2ccccc2)cc1Cl,.,i,.,.,.,
CN(C)c1nc(NCc2ccccc2)nc(N/N=C/c2ccccc2F)n1,.,i,.,.,.,
CCOC(=O)c1cn2nc(-c3ccc(OC)cc3)cc2nc1C1CCN(C(=O)OC(C)(C)C)CC1,-8.6,-8.6*,i,i,i,

# Source: PubChem BioAssay (Johns Hopkins Ion Channel Center)
